This is a sample that favours compounds with a hit; in the whole collection about 15% have one here.
12-LOX inh = Primary qHTS assay for inhibitors of human arachidonate 12S-lipoxygenase (ALOX12): Round 2. purified 12hLO, xylenol orange hydroperoxide absorbance. Potency, µM (doses to about 108 µM), actives largely listed as inhibitors. 580,000 tested, 1.1% active. AID 1671190, 2021
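Purified human 12hLO at 150 nM in 25 mM Hepes, 0.01% Triton X-100, pH 7.0, preincubated 15 min at room temperature with compound. Reaction started with 40 uM arachidonic acid, 30 min at room temperature. Hydroperoxide measured by Fe-xylenol orange, 573/405 nm absorbance ratio.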
TDP1 cell CPT = qHTS for Inhibitors of human tyrosyl-DNA phosphodiesterase 1 (TDP1): qHTS in cells in presence of CPT | chicken DT40 Tdp1-/-;hTDP1 cells + 20 nM CPT, ATP luminescence, 48 h | Potency, µM (series often up to 46.2 µM), hits mostly inhibitors | 420,000 tested, 12% active; further: nearly all actives have a fitted effect of over 55% in size
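Cell growth measured by CellTiter-Glo luminescence after a minimum 48 h, 37 C compound exposure with 20 nM CPT in Tdp1-knockout DT40 cells stably expressing hTDP1, seeded 400/well; qHTS titration format.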
RORgamma inh = qHTS for inhibitors of ROR gamma transcriptional activity; Potency, µM (titrated, usually from 53.6 µM), usual class: inhibitors; 310,000 tested, 5.4% active; Nuclear receptor ROR-gamma (Mus musculus), P51450; Drosophila S2 Gal4-RORgamma UAS-luciferase reporter, 20 h; further: nearly all actives have a fitted effect of over 60% in size
Target sequence (P51450 whole entry, looked up, the tested form may be a part): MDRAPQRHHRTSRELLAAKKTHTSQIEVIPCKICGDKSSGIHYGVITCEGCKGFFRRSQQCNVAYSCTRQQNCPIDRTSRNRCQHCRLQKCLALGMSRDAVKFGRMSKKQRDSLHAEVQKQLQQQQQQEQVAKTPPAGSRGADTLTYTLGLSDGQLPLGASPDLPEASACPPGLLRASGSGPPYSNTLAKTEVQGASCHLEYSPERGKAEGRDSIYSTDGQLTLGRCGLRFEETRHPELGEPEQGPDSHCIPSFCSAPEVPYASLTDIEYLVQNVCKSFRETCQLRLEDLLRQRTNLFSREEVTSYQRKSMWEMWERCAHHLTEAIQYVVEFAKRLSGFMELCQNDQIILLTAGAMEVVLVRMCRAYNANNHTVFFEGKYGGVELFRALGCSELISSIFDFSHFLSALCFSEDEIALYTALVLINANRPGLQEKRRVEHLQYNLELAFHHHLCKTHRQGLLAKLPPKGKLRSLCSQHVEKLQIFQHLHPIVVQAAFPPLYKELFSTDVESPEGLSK
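Stably transfected Drosophila Schneider cells are the test system, with ROR gamma fused to Gal4 and luciferase under UAS control; luminescence is read after 20 hr of 700 uM copper sulfate induction at ambient temperature.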
VP16 counter = VP16 counterscreen qHTS for inhibitors of ROR gamma transcriptional activity. Drosophila S2 Gal4-VP16 UAS-luciferase, luminescence, 20 h. Potency, µM (highest dose often 53.6 µM), most hits filed as inhibitors. 310,000 tested, 3.5% active. AID 2546, 2010;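 further: Gal4-VP16 expression switched on by copper sulfate through the metallothionein promoter; nearly all actives have a fitted effect of over 50% in size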
ELG1 repair inh = qHTS screen for small molecules that inhibit ELG1-dependent DNA repair in human embryonic kidney (HEK293T) cells expressing luciferase-tagged ELG1 | HEK293T ELG1-luciferase reporter, luminescence, 16 h; DNA damage induced by 5-fluorouridine | Potency, µM (series often up to 46.1 µM), hits mostly inhibitors | 330,000 tested, 2.3% active | AID 504467, 2011; further: nearly all actives have a fitted effect of over 55% in size
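Cells (2,000 per well) received 5-fluorouridine plus test compound or DMSO and were incubated 16 hr at 37 °C, 5% CO2. Luciferase activity was read by luminescence 30 min after ONE-Glo addition; signal suppression marked inhibition of damage-induced ELG1 function.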
DT40 TDP1 no CPT = qHTS for Inhibitors of human tyrosyl-DNA phosphodiesterase 1 (TDP1): qHTS in cells in absence of CPT; DT40 Tdp1-/- hTDP1 cells, no CPT, ATP luminescence, 48 h; Potency, µM (titrated, usually from 46.2 µM), actives largely listed as inhibitors; 420,000 tested, 15% active; further: nearly all actives have a fitted effect of over 55% in size
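DT40 Tdp1-/-;hTDP1 cells, no CPT (DMSO vehicle only), 400 cells/well; compounds pin-transferred; ≥48 hr, 37 °C; CellTiter-Glo 30 min RT dark, luminescence read.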
Hits are given with their value; i = inactive; ? = inconclusive; nt = not tested or not shown; [ ] = another dose, or the depositor's remark. The call rests on the fitted dose curve; in most records, active means well fitted curve in the direction sought with a large enough effect; inconclusive means small, poorly fitted or top-dose-only effect, or another doubt; inactive means no such curve, though single readings can be large; an effect the other way counts as inactive or inconclusive.

SMILES | 12-LOX inh | TDP1 cell CPT | RORgamma inh | VP16 counter | ELG1 repair inh | DT40 TDP1 no CPT
NC(=S)Nc1ncc(C(F)(F)F)cc1Cl | 40µM | i | 7.1µM | ? | i | i
CCOC(=O)N1CCN(C(=O)CS(=O)(=O)c2cn(Cc3ccccc3C)c3ccccc23)CC1 | nt | i | i | i | 9.2µM | ?
Cc1c(C(=O)c2cccs2)oc2ccccc12 | i | nt | nt | nt | nt | nt
CC(=O)c1c(C(C)=O)c(C)n(-c2ccc(I)cc2)c1C | i | nt | nt | nt | nt | nt
CN1CCN(C(=O)c2cc3n(n2)CC(c2ccc(Br)cc2)OC3)CC1 (centres undefined) | i | nt | nt | nt | nt | nt
O=C(CCn1ccn2nc3c(c2c1=O)CCCC3)N1CCN(c2ccc(Cl)cc2)CC1 | i | nt | nt | nt | nt | nt
CCCCn1nc(C(=O)Nc2cc(C(F)(F)F)ccc2N2CCOCC2)ccc1=O | i | 23.1µM | nt | nt | ? | 3.66µM
O=C(NCCN1CCCCC1)c1ccc(Cn2c(SCc3ccc(F)cc3)nc3cccnc32)cc1 | i | ? | nt | nt | nt | ?
COc1cc(C(=O)NCC(c2cccs2)S(=O)(=O)c2cccs2)cc(OC)c1OC (centres undefined) | i | ? | nt | nt | nt | ?
CCCSc1nc2c(c(=O)[nH]1)C(c1ccncc1)C(C(=O)OC)=C(C)N2 (centres undefined) | i | nt | nt | nt | nt | nt
CCOC(=O)c1cc(-c2ccc(OC)cc2)n(CCC(=O)NCc2ccc(OC)cc2)c1C | i | ? | nt | nt | nt | 18.4µM
COc1ccc(OC)c(C2=Nn3c(nnc3-c3cc(OC)c(OC)c(OC)c3)SC2)c1 | i | 21µM | i | i | ? | 16µM
COc1cc(OC)cc(C(=O)N2CCCC(c3noc(COc4ccccc4)n3)C2)c1 (centres undefined) | i | nt | nt | nt | nt | nt
COc1ccccc1NC(=S)NC(=O)c1c(-c2ccccc2Cl)noc1C | ? | i | 2.5µM | 16µM | i | i
O=C(CCCc1cccs1)NCc1ccc(OCc2cccnc2)cc1 | i | nt | nt | nt | nt | nt
CCC1=Nc2cc(C(=O)NCc3ccccc3OC)ccc2Sc2ccc(Cl)cc21 | i | ? | nt | nt | nt | ?
COc1ccccc1/C=N/NC(=O)CCSc1ccccc1 | i | i | i | i | i | i
Cn1c(=O)c2c(nc(N3CCOCC3)n2Cc2cccc(Br)c2)n(C)c1=O | i | 9.2µM | nt | nt | nt | 5.8µM
Nc1ccn([C@H]2C[C@H](O)[C@@H](CO)O2)c(=O)n1 | i | i | i | i | ? | i
COCCOCC1(CNC(=O)COc2ccccc2)C[C@@H](O)[C@@H](O)C1 (some centres undefined) | i | nt | nt | nt | nt | nt
O=C(NC1CCN(Cc2ccccc2)CC1)C1CCN(S(=O)(=O)c2ccccc2)CC1 | i | i | ? | i | i | ?
CCc1c(C)sc(NC(=O)C2CCCCC2)c1C#N | 8.9µM | nt | nt | nt | nt | nt
O=[N+]([O-])c1ccc(NCCCNS(=O)(=O)c2ccc(Cl)cc2)c(Cl)c1 | i | 21µM | ? | ? | i | 21µM
CCn1c2c(c3cc(C(=O)O)ccc31)CCCC2=O | i | ? | i | i | i | 25.9µM
Cc1cc(C)n(-c2nc3ccccc3nc2Nc2ccc(F)c(F)c2)n1 | i | nt | nt | nt | nt | nt
COc1cccc([S+](=O)([O-])N2CCC(N3Cc4ccccc4C3=O)CC2)c1 | i[6.33 µM] | nt | nt | nt | nt | nt
CCCc1cc(=O)oc2cc(OCC(=O)NCCc3c[nH]c4ccccc34)ccc12 | i | 23µM | ? | ? | i | 16µM
O=C(CCN1CCN(Cc2ccccc2)CC1)Nc1cccc(Br)c1 | i | 16µM | i | i | i | 16µM
COc1ccc(-c2ccnc(-n3ncc(C(=O)NCc4ccon4)c3C3CC3)n2)cc1F | i | ? | nt | nt | nt | 23µM

Assay outcomes from PubChem BioAssay.
